High-throughput results (PubChem)
An excerpt weighted towards active compounds, which were near 3.1% of everything screened.
Nrf2 activator = qHTS of Nrf2 Activators | AID 624171, 2012 | Potency, µM (series often up to 46.1 µM), hits mostly activators | AREc32 ARE-luciferase reporter (MCF7-derived line), luminescence, 24 h | 0.31% of 410,000 active; also: nearly all actives have a fitted effect of over 65% in size
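AREc32_Fluc, 1000 cells/well, OPTI-MEM + 5% FBS, o/n 37 deg C 5% CO2; 23 nL cpd by pin tool, 24 hr; Steady-Glo 30 min RT, luminescence.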
IL2 activator = qHTS of IL-2 Activators. IL-2 activation reporter assay, cell-based qHTS; stimulated with anti-CD3/CD4/CD28 beads; in transgenic mouse T cells. 0.065% of 360,000 active. AID 652025, 2013. activation, % (series mostly up to about 46 µM); in the data active = activation above about 50%; inconclusive = mostly about 30% to 49%
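Readout is EGFP and DsRed signal by fluorescent plate cytometry after 18 h at 37 degrees C. Transgenic mouse T cells (750/well) received compound for 60 min before bead stimulation (anti-CD3, anti-CD4, anti-CD28); memory T cells served as non-tolerant control.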
BRCA1 expr up = qHTS Assay to Identify Small Molecule Activators of BRCA1 Expression. Potency, µM (series often up to 46.1 µM), hits mostly activators. 1.1% of 380,000 active. MCF7-BRCA1-FFLuc reporter, luminescence, 48 h; response scale: scaled: vehicle 0%, 10 µM genistein 100%; also: nearly all actives have a fitted effect of over 80% in size
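Quantitative HTS in MCF7 cells stably reporting BRCA1 expression via firefly luciferase. Compound treatment lasts 48 h at 37 °C in phenol-red free MEM. Activation is expressed relative to genistein at 10 microM and DMSO.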
ELG1 repair inh = qHTS screen for small molecules that inhibit ELG1-dependent DNA repair in human embryonic kidney (HEK293T) cells expressing luciferase-tagged ELG1; HEK293T ELG1-luciferase reporter, luminescence, 16 h; DNA damage induced by 5-fluorouridine; Potency, µM (top dose mostly 46.1 µM), hits mostly inhibitors; 2.3% of 330,000 active; AID 504467, 2011; also: nearly all actives have a fitted effect of over 55% in size
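Reporter activity after DNA damage by 5-fluorouridine is monitored. Compound-treated cells incubate 16 hr at 37 °C, then ONE-Glo is added for 30 min before luminescence reading.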
Of the large screens only hits and unclear results are named; the others gave an inactive call. Unless noted, calls follow the shape of the dose curve; as a rule, active = well fitted curve in the direction sought with a large enough effect; inconclusive = small, poorly fitted or top-dose-only effect, or another doubt; inactive = no such curve, though single readings can be large; an effect the other way counts as inactive or inconclusive.

COc1ccc2cc(C(=O)NCc3ccccc3)[nH]c2c1	none
O=C(NCC1CCCO1)c1ccc(Cl)c(S(=O)(=O)N2CCOCC2)c1 (configuration not stated)	none
Cc1ccc(C(=O)c2cnc3cc4c(cc3c2S(=O)(=O)c2ccccc2)OCCO4)cc1	Nrf2 activator 12.6µM, ELG1 repair inh inconclusive
O=C(Cc1ccc(Cl)cc1)Nc1cc(Cl)ccn1	BRCA1 expr up 7.08µM (no result: ELG1 repair inh)
Cc1cccc(N2CCN(C(=O)c3cc4c(=O)n(C)c5ccccc5c4n3C)CC2C)c1 (configuration not stated)	ELG1 repair inh 14.6µM
COc1cc(OC)cc(C(=O)Nc2ccc3c(c2)N(C2CCCC2)C(=O)c2ccccc2S3)c1	none (no result: IL2 activator, BRCA1 expr up, ELG1 repair inh)
C[C@H](CO)N1C[C@H](C)[C@@H](CN(C)S(=O)(=O)c2ccccc2)Oc2ccc(NC(=O)Nc3ccccc3)cc2C1=O	ELG1 repair inh 21µM
O=C(NC(=S)Nc1ncccn1)c1ccc(F)cc1	BRCA1 expr up inconclusive, ELG1 repair inh inconclusive
Cc1ccc(NC(=O)C2CCCN2S(=O)(=O)c2cccc3cccnc23)cc1C (configuration not stated)	none (no result: IL2 activator, BRCA1 expr up, ELG1 repair inh)
CCOC(=O)c1c(C)nc(-c2ccccc2)nc1N	Nrf2 activator 12.6µM, ELG1 repair inh inconclusive
Cn1c(=O)c2c(nc(N/N=C/c3ccncc3)n2Cc2ccccc2)n(C)c1=O	none
Cc1c(C(=O)N(C)CCC#N)oc2ccc(S(=O)(=O)N3CC(C)CC(C)C3)cc12 (configuration not stated)	ELG1 repair inh 7.3µM
Cc1cc2cc(CN(Cc3ccco3)C(=O)NCc3ccccc3)c(=O)[nH]c2cc1C	ELG1 repair inh inconclusive
Cc1cccc2nc(-c3cccnc3)c(Nc3ccccc3)n12	ELG1 repair inh 18µM
N=c1c(C(=O)NC2CCCC2)cc2c(=O)n3ccccc3nc2n1Cc1ccccc1	ELG1 repair inh inconclusive
CCC(C)C(=O)Nc1nc(C)c(-c2csc(Nc3ccc(Cl)cc3)n2)s1 (configuration not stated)	ELG1 repair inh 8.2µM
Cc1ccccc1/C=C1\Oc2ccccc2C1=O	Nrf2 activator 13µM, ELG1 repair inh inconclusive
Cc1cccc(N=c2oc3cc(O)ccc3cc2C(N)=O)c1	BRCA1 expr up 11µM, ELG1 repair inh 4.6µM
Cc1cc(C)c2sc(N(CCCN(C)C)C(=O)c3ccc(S(=O)(=O)N4CCc5ccccc5C4)cc3)nc2c1	ELG1 repair inh 13µM (no result: Nrf2 activator, IL2 activator, BRCA1 expr up)
CC(C)CC(=O)Nc1c(C(=O)N2CCN(c3ccccc3F)CC2)oc2ccccc12	none (no result: IL2 activator, BRCA1 expr up, ELG1 repair inh)
COc1cc(NC(=O)c2ccc(S(=O)(=O)N(C)c3ccccc3)cc2)cc(OC)c1	ELG1 repair inh 23µM
COc1ccc(-n2c(=O)c3c(c4cc(OC)ccc4n3C)n(Cc3c(F)cccc3Cl)c2=O)cc1	none (no result: IL2 activator, ELG1 repair inh)
COc1cc(/C=C2\CC/C(=C\c3ccc(OCCO)c(OC)c3)C2=O)ccc1OCCO	Nrf2 activator inconclusive, IL2 activator 163, ELG1 repair inh inconclusive
Cc1nc2c(ccc3nc(NC(=O)Cc4cccc5ccccc45)sc32)s1	ELG1 repair inh 5.2µM
CCOc1cc(C2NN=C(c3ccccc3)S2)ccc1OCc1ccc(F)cc1 (configuration not stated)	Nrf2 activator 11µM, ELG1 repair inh inconclusive
CC1=CC(=O)C(Sc2ccc(C)cc2)=CC1=O	Nrf2 activator 13µM (no result: ELG1 repair inh)
CC(C)Sc1nnc(NC(=O)c2ccc3c(c2)OCO3)s1	BRCA1 expr up 2.5µM, ELG1 repair inh inconclusive
Cc1cccc(C)c1OCCCn1c(CCNC(=O)C2CCCCC2)nc2ccccc21	none (no result: IL2 activator, ELG1 repair inh)
Cc1ccc(N=C2NC(=O)/C(=C/c3cccn3C)S2)cc1C	ELG1 repair inh inconclusive
Cc1ccc(N2CCN(/N=C/c3ccncc3)CC2)cc1	ELG1 repair inh 18.3µM
C=CCN(c1ccccc1)S(=O)(=O)c1cccc(C(=O)Nc2ccc(N3CCOCC3)cc2)c1	ELG1 repair inh 15µM
S=C(c1ccc(-c2cccc(Cl)c2)o1)N1CCCCC1	BRCA1 expr up inconclusive, ELG1 repair inh inconclusive
CC(CNC(=O)c1cc(COc2ccc3ncccc3c2)on1)c1ccccc1 (configuration not stated)	ELG1 repair inh 10.3µM
COCCNC(=O)c1ccc2c3n(nc2c1)-c1ccc(C)cc1CO3	ELG1 repair inh inconclusive
COc1cccc2cc(-c3cc(=O)oc4cc(C)c(OCC(C)=O)cc34)oc12	ELG1 repair inh 5.17µM
OCc1ccc(N=Nc2ccccc2)cc1	BRCA1 expr up 3.2µM (no result: ELG1 repair inh)
CNC1=C(N(C(C)=O)c2ccc(Br)cc2)C(=O)c2ccccc2C1=O	ELG1 repair inh 3.66µM
O=C(N/N=C/c1ccccn1)c1ccc(NC(=O)c2cccc([N+](=O)[O-])c2)cc1	ELG1 repair inh 16µM
Cc1ccc(S(=O)(=O)C[C@@H]2OC[C@H](C(C)C)N2S(=O)(=O)c2ccc(C)cc2)cc1	none (no result: Nrf2 activator, BRCA1 expr up, ELG1 repair inh)
Cc1ccc(NC(=O)Nc2cccc(F)c2)nc1	BRCA1 expr up 3.16µM, ELG1 repair inh inconclusive
Cc1ccc(NC(=O)N(Cc2ccc3c(c2)OCO3)Cc2cc3cc4c(cc3[nH]c2=O)OCCO4)cc1	ELG1 repair inh 20.6µM
O=C(O)c1ccccc1N=Nc1ccc(O)cc1	Nrf2 activator inconclusive (no result: ELG1 repair inh)
Cc1ccc(S(=O)(=O)N(CC(=O)Nc2cccc(N(C)S(C)(=O)=O)c2)c2ccc(Cl)c(Cl)c2)cc1	ELG1 repair inh inconclusive
O=C(CCCCCNc1nc(=S)[nH]c2ccccc12)NCCc1c[nH]c2ccccc12	ELG1 repair inh 18µM
Cc1cc(C)c(CSc2nnc(C)n3c2cc2occc23)c(C)c1	none (no result: IL2 activator, BRCA1 expr up, ELG1 repair inh)
O=C(c1cnn2c(C(F)(F)F)cc(-c3ccc(Br)cc3)nc12)N1CCOCC1	ELG1 repair inh inconclusive
Cc1ccc(NC(=O)Nc2ccon2)cc1	BRCA1 expr up inconclusive, ELG1 repair inh inconclusive
Cc1ccc(C)c(NC(=O)C2CCCN2S(=O)(=O)c2ccc3c(c2)CCCC(=O)N3)c1 (configuration not stated)	none (no result: IL2 activator, ELG1 repair inh)
CCOc1ccc(NC(=O)Nc2nnc(N3CCCCC3C)s2)cc1 (configuration not stated)	none (no result: IL2 activator, BRCA1 expr up, ELG1 repair inh)
CCCCn1c(=O)n(-c2cc(OC)ccc2OC)c(=O)c2c3c(sc21)CN(C(C)=O)CC3	none (no result: IL2 activator, ELG1 repair inh)
COCCn1c(SCC(=O)Nc2ccc3c(c2)OCCO3)nc2c(c1=O)SC(C)C2 (configuration not stated)	BRCA1 expr up 8.9µM, ELG1 repair inh inconclusive
OCc1cn(-c2ccccc2)nc1-c1ccco1	Nrf2 activator inconclusive, BRCA1 expr up inconclusive, ELG1 repair inh inconclusive
Cn1c(COc2ccccc2Br)nc2ccccc21	BRCA1 expr up 6.3µM, ELG1 repair inh inconclusive
Cc1ccccc1Cn1ccc(NC(=O)CCSc2nc(-c3ccco3)cc(C(F)(F)F)n2)n1	ELG1 repair inh inconclusive
N/C(=N\OC(=O)c1cccc(Br)c1)c1ccncc1	Nrf2 activator inconclusive, BRCA1 expr up 14.1µM, ELG1 repair inh inconclusive
CCOc1c2c(c(-c3ccc4c(c3)OCO4)c3cc(OC)c(OC)cc13)C(=O)OC2	none (no result: Nrf2 activator, IL2 activator, ELG1 repair inh)
